# Measurements from PubChem BioAssay (EPA / NIEHS).
# Results filed as inconclusive are left out. Active and inactive are the calls of the source. The calls were made as follows: active = hit-call score of the fitted dose curve at least 0.9, where 1 is the maximum; inconclusive = response in the unintended direction; inactive = score below 0.9.
# Legend:
# [1] = target: human Casein Kinase 1-delta (CK1D), CSNK1D (gene 1453) (UniProt P48730); assay: NVS_ENZ_hCK1D: NovaScreen (NVS) Enzymatic Assay for human Casein Kinase 1-delta (CK1D) (AID 2283148)
# In short: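 Recombinant human CK1-delta, cell-free; fluorescent substrate with electrophoretic mobility-shift separation of product, read 1 h after dosing. Single 25 uM duplicate screen, then concentration-response up to 50 uM; loss of signal vs DMSO.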
# [2] = target: human Colony Stimulating Factor 1 Receptor (CSF1R), CSF1R (gene 1436) (UniProt P07333); assay: NVS_ENZ_hCSF1R: NovaScreen (NVS) Enzymatic Assay for human Colony Stimulating Factor 1 Receptor (CSF1R) (AID 2283150)
# In short: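 Cell-free recombinant human CSF1R kinase with fluorescent substrate, product separated by electrophoretic mobility shift; read 1 h after dosing. Primary screen at 25 uM in duplicate, actives then in concentration-response up to 50 uM, relative to DMSO.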
# [3] = target: human Ephrin type-A Receptor 1 (EphA1), EPHA1 (gene 2041) (UniProt P21709); assay: NVS_ENZ_hEphA1: NovaScreen (NVS) Enzymatic Assay for human Ephrin type-A Receptor 1 (EphA1) (AID 2283158);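 also: activity is signal loss versus DMSO meaning EphA1 kinase inhibition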
# In short: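 Here the EphA1 protein is recombinant and the substrate fluorescent, with electrophoretic separation before fluorescence detection at 1 hour. Signal loss against DMSO defines activity; plate controls included; follow-up concentration series reach 50 uM.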
# [4] = target: human FYN Proto-Oncogene, Src family Tyrosine Kinase (Fyn), FYN (gene 2534) (UniProt P06241); assay: NVS_ENZ_hFyn: NovaScreen (NVS) Enzymatic Assay for human FYN Proto-Oncogene, Src family Tyrosine Kinase (Fyn) (AID 2283161)
# In short: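 Recombinant enzyme with fluorescent substrate, product separated by electrophoretic mobility shift; read 1 h after dosing. Duplicate 25 uM single-point screen, actives retested in concentration series; loss of signal vs DMSO.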
# [5] = target: Histone deacetylase 3 (Homo sapiens) (UniProt O15379); assay: NVS_ENZ_hHDAC3: NovaScreen (NVS) Enzymatic Assay for human Histone Deacetylase 3 (HDAC3) (AID 2283163)
# In short: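 Recombinant human HDAC3 with fluorescent substrate, 1 h after dosing; product separated from substrate by electrophoretic mobility shift and read by fluorescence. Primary screen at 25 uM in duplicate; actives (e.g. ≥30% inhibition) retested in concentration-response up to 50 uM.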
# [6] = target: human c-Jun N-terminal Kinases (JNK2), MAPK9 (gene 5601) (UniProt P45984); assay: NVS_ENZ_hJNK2: NovaScreen (NVS) Enzymatic Assay for human c-Jun N-terminal Kinases (JNK2) (AID 2283171)
# In short: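 Cell-free recombinant human JNK2 activity assay; fluorescent substrate and product separated by electrophoretic mobility shift, read 1 h after dosing. Primary duplicate screen at 25 uM; actives run in concentration-response up to 50 uM, relative to DMSO.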
# [7] = target: human LYN Proto-Oncogene, Src family Tyrosine Kinase (LynA), LYN (gene 4067) (UniProt P07948); assay: NVS_ENZ_hLynA: NovaScreen (NVS) Enzymatic Assay for human LYN Proto-Oncogene, Src family Tyrosine Kinase (LynA) (AID 2283173)
# In short: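 Recombinant kinase with fluorescent substrate; product separated from substrate by electrophoretic mobility shift and read 1 h after dosing. Duplicate screen at 25 uM, then concentration-response up to 50 uM; activity scored as signal loss against DMSO.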
# [8] = target: Mitogen-activated protein kinase 3 (Homo sapiens) (UniProt P27361); assay: NVS_ENZ_hMAPK3: NovaScreen (NVS) Enzymatic Assay for human Mitogen-Activated Protein Kinase 3 (MAPK 3) (AID 2283177)
# In short: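 Cell-free enzymatic assay with recombinant protein and specific substrate; fluorescence and electrophoretic mobility shift read-out 1 h after dosing. Primary screen duplicate at 25 uM; actives then run in concentration-response up to 50 uM, loss of signal versus DMSO.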
# [9] = target: human Mitogen- and Stress-activated Protein Kinase-1 (Msk1), RPS6KA5 (gene 9252) (UniProt O75582); assay: NVS_ENZ_hMsk1: NovaScreen (NVS) Enzymatic Assay for human Mitogen- and Stress-activated Protein Kinase-1 (Msk1) (AID 2283187)
# In short: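 Recombinant kinase with fluorescent substrate; product separated by electrophoretic mobility shift, read 1 h after dosing. Screened in duplicate at 25 uM; hits (e.g. ≥30% inhibition) tested in concentration–response up to 50 uM. DMSO baseline.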
# [10] = target: human Dual Specificity Protein Phosphatase 3 (DUSP3), DUSP3 (gene 1845) (UniProt P51452); assay: NVS_ENZ_hDUSP3: NovaScreen (NVS) Enzymatic Assay for human Dual Specificity Protein Phosphatase 3 (DUSP3) (AID 2283152);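 also: phosphatase activity of recombinant human DUSP3 on a fluorogenic substrate without cells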
# In short: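 Cell-free assay with recombinant human DUSP3 and fluorogenic substrate, read by fluorescence intensity. Primary screen ran duplicate at 25 uM; actives followed up in concentration series; loss of signal versus DMSO scored.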
# [11] = target: human Janus Kinase 2 (Jak2), JAK2 (gene 3717) (UniProt O60674); assay: NVS_ENZ_hJak2: NovaScreen (NVS) Enzymatic Assay for human Janus Kinase 2 (Jak2) (AID 2283169)
# In short: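 Cell-free recombinant human JAK2 enzyme activity assay, fluorescence/electrophoretic mobility shift read 1 h after dosing. Screened in duplicate at 25 uM, then concentration-response up to 50 uM; activity as signal loss relative to DMSO.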
# [12] = target: human MAP Kinase-Activated Protein Kinase 2 (MAPKAPK2), MAPKAPK2 (gene 9261) (UniProt P49137); assay: NVS_ENZ_hMAPKAPK2: NovaScreen (NVS) Enzymatic Assay for human MAP Kinase-Activated Protein Kinase 2 (MAPKAPK2) (AID 2283178)
# In short: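 Cell-free recombinant human MAPKAPK2 activity measured by fluorescence with electrophoretic mobility shift separation of substrate and product, 1 hr after dosing. Loss of signal versus DMSO; primary screen at 25 uM, concentration-response up to 50 uM.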
# [13] = target: Collagenase 3 (Homo sapiens) (UniProt P45452); assay: NVS_ENZ_hMMP13: NovaScreen (NVS) Enzymatic Assay for human Matrix Metalloproteinase-13 (MMP13) (AID 2283182)
# In short: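 Recombinant MMP13 cleaving fluorescent substrate, cell-free, measured 1 h after dosing. Primary duplicate screen at 25 uM; actives tested in concentration-response up to 50 uM; loss of signal relative to DMSO.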
# [14] = target: human Matrix Metalloproteinase-2 (MMP2), MMP2 (gene 4313) (UniProt P08253); assay: NVS_ENZ_hMMP2: NovaScreen (NVS) Enzymatic Assay for human Matrix Metalloproteinase-2 (MMP2) (AID 2283184)
# In short: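 Cell-free recombinant MMP2 activity with a fluorescent substrate, read 1 h after dosing. Primary screen in duplicate at 25 uM; actives then run in concentration series; loss of signal fitted versus DMSO.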
# [15] = target: human Caspase 8 (CASP8), CASP8 (gene 841) (UniProt Q14790); assay: NVS_ENZ_hCASP8: NovaScreen (NVS) Enzymatic Assay for human Caspase 8 (CASP8) (AID 2283146)
# In short: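 E. coli-expressed enzyme was used in a cell-free fluorogenic substrate assay read 1 h after dosing. Loss of signal was scored relative to DMSO, and the primary screen was run in duplicate at 25 uM.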
# [16] = target: human Esterase Plasma (ES), BCHE (gene 590) (UniProt P06276); assay: NVS_ENZ_hES: NovaScreen (NVS) Enzymatic Assay for human Esterase Plasma (ES) (AID 2283157)
# In short: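 Chemicals were added to plasma-extracted human enzyme in a cell-free format, and activity was read colorimetrically after 0.25 hour. Activity loss was referenced to DMSO; concentration-response top dose was 50 uM.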
# [17] = target: human Elastase, ELANE (gene 1991) (UniProt P08246); assay: NVS_ENZ_hElastase: NovaScreen (NVS) Enzymatic Assay for human Elastase (AID 2283153)
# In short: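 Cell-free elastase from human neutrophils, 1.5 h after dosing, activity read by absorbance. Primary screen in duplicate at 25 uM; hits (e.g., 30% inhibition) rerun in singleton concentration-response up to 50 uM, fitted versus DMSO.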
# [18] = target: human Insulin Receptor (InsR), INSR (gene 3643) (UniProt P06213); assay: NVS_ENZ_hInsR: NovaScreen (NVS) Enzymatic Assay for human Insulin Receptor (InsR) (AID 2283168)
# In short: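 Fluorescent substrate phosphorylation by recombinant kinase, product resolved by electrophoretic mobility shift, read 1 h after dosing. Screened in duplicate at 25 uM; hits (e.g., 30% inhibition) run in concentration-response to 50 uM; DMSO as baseline.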
# [19] = target: human Matrix Metalloproteinase-7 (MMP7), MMP7 (gene 4316) (UniProt P09237); assay: NVS_ENZ_hMMP7: NovaScreen (NVS) Enzymatic Assay for human Matrix Metalloproteinase-7 (MMP7) (AID 2283183)
# In short: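 Cell-free fluorescence enzymatic assay read 1 h after compound addition, activity loss analyzed against DMSO. Primary duplicate testing at 25 uM; compounds meeting threshold rerun in singleton concentration-response up to 50 uM.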
# [20] = target: human Matrix Metalloproteinase-3 (MMP3), MMP3 (gene 4314) (UniProt P08254); assay: NVS_ENZ_hMMP3: NovaScreen (NVS) Enzymatic Assay for human Matrix Metalloproteinase-3 (MMP3) (AID 2283185)
# In short: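 Cell-free recombinant human MMP3 activity, fluorescence intensity read 1 h after dosing. Primary screen duplicate at 25 uM, actives retested in concentration series; loss of signal vs DMSO baseline.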
# human Casein Kinase 1-delta (CK1D), CSNK1D (gene 1453), sequence (P48730 whole entry, looked up): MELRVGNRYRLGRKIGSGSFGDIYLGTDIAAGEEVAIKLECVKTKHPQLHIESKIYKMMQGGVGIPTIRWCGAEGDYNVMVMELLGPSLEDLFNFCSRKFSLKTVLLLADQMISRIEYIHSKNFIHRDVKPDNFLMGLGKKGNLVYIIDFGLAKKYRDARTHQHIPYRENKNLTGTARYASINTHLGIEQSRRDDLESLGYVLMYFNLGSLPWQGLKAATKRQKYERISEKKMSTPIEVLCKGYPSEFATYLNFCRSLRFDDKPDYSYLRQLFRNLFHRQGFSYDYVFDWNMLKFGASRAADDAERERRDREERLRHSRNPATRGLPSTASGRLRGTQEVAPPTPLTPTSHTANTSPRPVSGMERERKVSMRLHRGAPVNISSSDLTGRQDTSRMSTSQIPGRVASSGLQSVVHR
# human Janus Kinase 2 (Jak2), JAK2 (gene 3717), sequence (O60674 whole entry, looked up): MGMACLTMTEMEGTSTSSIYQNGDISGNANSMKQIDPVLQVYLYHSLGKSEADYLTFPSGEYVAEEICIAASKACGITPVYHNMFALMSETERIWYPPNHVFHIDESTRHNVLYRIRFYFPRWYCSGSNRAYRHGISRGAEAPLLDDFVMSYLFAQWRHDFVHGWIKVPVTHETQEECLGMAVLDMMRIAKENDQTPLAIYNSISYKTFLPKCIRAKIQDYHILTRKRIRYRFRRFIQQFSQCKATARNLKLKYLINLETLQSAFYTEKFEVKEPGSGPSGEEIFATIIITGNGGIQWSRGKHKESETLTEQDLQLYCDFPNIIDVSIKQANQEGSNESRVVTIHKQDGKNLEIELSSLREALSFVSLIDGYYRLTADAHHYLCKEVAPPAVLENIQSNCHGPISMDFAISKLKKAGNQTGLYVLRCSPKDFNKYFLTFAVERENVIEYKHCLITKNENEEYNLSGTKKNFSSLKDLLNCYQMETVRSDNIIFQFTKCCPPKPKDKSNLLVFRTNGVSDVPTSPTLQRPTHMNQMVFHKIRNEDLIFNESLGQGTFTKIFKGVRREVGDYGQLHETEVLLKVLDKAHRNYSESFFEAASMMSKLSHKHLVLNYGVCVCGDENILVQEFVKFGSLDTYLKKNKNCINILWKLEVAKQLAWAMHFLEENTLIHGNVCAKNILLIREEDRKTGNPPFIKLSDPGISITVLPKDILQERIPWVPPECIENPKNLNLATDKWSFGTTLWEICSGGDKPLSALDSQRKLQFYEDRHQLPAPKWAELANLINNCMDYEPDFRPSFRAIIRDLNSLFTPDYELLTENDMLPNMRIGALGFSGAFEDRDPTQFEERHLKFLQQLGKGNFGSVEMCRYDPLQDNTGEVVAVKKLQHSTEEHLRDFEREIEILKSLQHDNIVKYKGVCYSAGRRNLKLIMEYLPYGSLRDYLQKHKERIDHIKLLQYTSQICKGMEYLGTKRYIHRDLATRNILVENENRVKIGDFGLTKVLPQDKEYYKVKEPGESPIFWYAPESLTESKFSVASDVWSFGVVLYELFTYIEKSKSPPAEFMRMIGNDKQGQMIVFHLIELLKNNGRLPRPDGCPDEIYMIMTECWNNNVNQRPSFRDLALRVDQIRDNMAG
# human Matrix Metalloproteinase-7 (MMP7), MMP7 (gene 4316), sequence (P09237 whole entry, looked up): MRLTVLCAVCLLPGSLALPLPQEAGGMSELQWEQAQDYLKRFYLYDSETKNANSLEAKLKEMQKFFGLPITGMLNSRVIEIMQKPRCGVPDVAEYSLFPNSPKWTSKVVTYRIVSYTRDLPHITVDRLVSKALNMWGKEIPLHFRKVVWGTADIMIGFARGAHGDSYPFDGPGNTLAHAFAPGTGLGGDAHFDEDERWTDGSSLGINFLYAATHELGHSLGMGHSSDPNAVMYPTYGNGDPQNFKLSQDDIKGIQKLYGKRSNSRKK
# human c-Jun N-terminal Kinases (JNK2), MAPK9 (gene 5601), sequence (P45984 whole entry, looked up): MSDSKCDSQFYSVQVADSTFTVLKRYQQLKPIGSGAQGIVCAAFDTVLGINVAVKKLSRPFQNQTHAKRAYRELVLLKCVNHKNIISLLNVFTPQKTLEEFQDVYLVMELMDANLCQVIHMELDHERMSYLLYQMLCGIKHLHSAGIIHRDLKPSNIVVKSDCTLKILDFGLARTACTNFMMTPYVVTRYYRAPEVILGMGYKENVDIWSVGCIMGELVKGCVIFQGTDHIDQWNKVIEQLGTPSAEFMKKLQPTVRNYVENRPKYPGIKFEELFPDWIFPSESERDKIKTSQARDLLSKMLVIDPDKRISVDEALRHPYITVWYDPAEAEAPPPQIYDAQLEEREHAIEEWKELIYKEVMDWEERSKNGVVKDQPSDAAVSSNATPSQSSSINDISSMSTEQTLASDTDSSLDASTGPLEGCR
# human Ephrin type-A Receptor 1 (EphA1), EPHA1 (gene 2041), sequence (P21709 whole entry, looked up): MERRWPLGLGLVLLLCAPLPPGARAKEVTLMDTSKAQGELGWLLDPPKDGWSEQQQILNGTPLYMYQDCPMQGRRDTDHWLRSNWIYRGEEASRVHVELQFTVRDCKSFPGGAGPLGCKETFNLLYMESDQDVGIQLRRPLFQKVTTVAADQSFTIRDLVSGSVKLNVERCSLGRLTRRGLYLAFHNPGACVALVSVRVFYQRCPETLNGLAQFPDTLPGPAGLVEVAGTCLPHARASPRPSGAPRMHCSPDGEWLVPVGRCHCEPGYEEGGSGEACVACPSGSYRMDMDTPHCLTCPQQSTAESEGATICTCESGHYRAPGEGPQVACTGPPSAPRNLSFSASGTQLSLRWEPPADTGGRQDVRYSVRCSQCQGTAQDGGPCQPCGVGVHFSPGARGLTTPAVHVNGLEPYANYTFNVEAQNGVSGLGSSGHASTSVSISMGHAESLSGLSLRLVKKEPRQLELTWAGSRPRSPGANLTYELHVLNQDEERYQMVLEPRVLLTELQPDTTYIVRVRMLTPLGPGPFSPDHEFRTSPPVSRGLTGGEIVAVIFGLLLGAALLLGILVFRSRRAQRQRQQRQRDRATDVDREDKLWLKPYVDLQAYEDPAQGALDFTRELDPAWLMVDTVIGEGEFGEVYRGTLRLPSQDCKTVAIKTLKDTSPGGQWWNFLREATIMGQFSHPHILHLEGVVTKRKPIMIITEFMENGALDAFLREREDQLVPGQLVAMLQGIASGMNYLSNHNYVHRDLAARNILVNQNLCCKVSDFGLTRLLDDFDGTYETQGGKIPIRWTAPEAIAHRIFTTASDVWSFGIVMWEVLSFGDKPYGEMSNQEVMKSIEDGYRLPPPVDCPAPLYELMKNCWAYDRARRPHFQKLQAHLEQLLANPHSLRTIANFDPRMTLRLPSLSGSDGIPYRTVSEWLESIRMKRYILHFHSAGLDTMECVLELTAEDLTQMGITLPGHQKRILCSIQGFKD
# Mitogen-activated protein kinase 3 (Homo sapiens), sequence (P27361 whole entry, looked up): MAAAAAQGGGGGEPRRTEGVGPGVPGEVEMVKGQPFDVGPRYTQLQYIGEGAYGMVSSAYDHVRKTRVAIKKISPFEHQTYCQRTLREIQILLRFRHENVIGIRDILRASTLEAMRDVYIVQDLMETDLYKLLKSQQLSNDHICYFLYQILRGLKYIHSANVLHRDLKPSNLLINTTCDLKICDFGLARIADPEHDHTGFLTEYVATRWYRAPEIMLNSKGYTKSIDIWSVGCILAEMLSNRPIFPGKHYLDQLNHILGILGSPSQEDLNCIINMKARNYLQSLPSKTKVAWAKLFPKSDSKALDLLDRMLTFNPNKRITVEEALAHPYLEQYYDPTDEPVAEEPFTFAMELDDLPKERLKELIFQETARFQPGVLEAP
# human LYN Proto-Oncogene, Src family Tyrosine Kinase (LynA), LYN (gene 4067), sequence (P07948 whole entry, looked up): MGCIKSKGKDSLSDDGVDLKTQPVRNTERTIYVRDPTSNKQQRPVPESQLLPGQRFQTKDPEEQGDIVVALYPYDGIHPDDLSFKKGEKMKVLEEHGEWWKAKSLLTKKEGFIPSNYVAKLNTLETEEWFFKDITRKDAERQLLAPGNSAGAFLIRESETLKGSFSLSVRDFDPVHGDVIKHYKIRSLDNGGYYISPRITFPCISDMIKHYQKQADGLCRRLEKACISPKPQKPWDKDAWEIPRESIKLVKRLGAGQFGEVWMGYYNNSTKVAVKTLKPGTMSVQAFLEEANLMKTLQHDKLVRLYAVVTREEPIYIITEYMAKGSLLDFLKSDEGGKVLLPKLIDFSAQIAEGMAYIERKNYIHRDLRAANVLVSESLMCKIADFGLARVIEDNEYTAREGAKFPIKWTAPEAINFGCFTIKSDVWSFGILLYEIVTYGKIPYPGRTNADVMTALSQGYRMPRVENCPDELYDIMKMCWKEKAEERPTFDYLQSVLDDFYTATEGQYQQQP
# human Elastase, ELANE (gene 1991), sequence (P08246 whole entry, looked up): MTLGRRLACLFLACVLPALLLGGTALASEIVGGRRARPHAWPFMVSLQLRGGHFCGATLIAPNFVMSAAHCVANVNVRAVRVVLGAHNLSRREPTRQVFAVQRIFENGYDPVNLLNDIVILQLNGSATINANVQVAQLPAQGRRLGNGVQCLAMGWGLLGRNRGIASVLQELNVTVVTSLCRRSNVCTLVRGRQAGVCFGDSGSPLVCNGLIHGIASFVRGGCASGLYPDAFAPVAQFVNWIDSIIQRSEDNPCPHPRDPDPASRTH
# human Esterase Plasma (ES), BCHE (gene 590), sequence (P06276 whole entry, looked up): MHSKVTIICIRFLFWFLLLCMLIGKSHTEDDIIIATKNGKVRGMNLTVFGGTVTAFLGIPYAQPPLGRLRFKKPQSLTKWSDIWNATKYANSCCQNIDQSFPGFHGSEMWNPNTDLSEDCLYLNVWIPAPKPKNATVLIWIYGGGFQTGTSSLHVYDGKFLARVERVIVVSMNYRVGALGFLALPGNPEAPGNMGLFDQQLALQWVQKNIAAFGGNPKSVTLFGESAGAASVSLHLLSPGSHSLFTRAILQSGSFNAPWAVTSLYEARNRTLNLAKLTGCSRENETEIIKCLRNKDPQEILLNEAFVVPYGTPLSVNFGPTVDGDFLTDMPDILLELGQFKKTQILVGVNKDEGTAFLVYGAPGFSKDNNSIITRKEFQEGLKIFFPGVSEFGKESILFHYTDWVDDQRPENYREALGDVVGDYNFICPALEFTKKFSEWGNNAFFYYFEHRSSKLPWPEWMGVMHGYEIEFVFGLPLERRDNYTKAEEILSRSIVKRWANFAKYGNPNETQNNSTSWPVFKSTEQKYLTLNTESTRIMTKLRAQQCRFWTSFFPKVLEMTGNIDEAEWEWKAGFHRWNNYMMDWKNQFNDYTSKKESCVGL
structure (smiles),measurement,setting,value
Cc1ccc(N)cc1O,outcome,[1],inactive
same,outcome,[2],inactive
same,outcome,[3],inactive
same,outcome,[4],inactive
same,outcome,[5],inactive
same,outcome,[6],inactive
same,outcome,[7],inactive
same,AC50,[8],20.1 µM (active)
same,outcome,[9],inactive
O=C(O)c1cc(N=Nc2ccc(S(=O)(=O)Nc3ccccn3)cc2)ccc1O,outcome,[2],inactive
same,AC50,[10],14 µM (active)
same,outcome,[3],inactive
same,outcome,[11],inactive
same,outcome,[6],inactive
same,outcome,[12],inactive
same,AC50,[13],19.5 µM (active)
same,outcome,[14],inactive
COc1ccc(-n2nc(C(F)F)cc2-c2ccc(S(C)=O)cc2)cc1 (stereo not drawn),outcome,[2],inactive
Cn1c(=O)cc(Oc2ccc(F)cc2F)c2cnc(NCC(C)(C)O)nc21,AC50,[1],0.0119 µM (active)
same,AC50,[6],0.00703 µM (active)
same,AC50,[8],34.6 µM (active)
CN(C)c1ccc(N=NS(=O)(=O)O)cc1,outcome,[1],inactive
same,outcome,[2],inactive
same,outcome,[3],inactive
CCNc1ccccc1,outcome,[15],inactive
Nc1ccc(Nc2ccccc2)cc1,AC50,[10],7.11 µM (active)
same,AC50,[16],29.8 µM (active)
same,outcome,[12],inactive
same,AC50,[13],5.61 µM (active)
O=C(O)CC(O)C(=O)O (stereo not drawn),outcome,[16],inactive
same,outcome,[5],inactive
same,outcome,[11],inactive
same,outcome,[9],inactive
CCCCC(CC)COC(=O)c1ccc(C(=O)OCC(CC)CCCC)cc1 (stereo not drawn),outcome,[17],inactive
same,outcome,[13],inactive
same,outcome,[14],inactive
CCCCC(CC)COC(=O)CCCCCCCCC(=O)OCC(CC)CCCC (stereo not drawn),AC50,[17],23.4 µM (active)
same,outcome,[8],inactive
CC(C)CCCCCCCOC(=O)CCCCC(=O)OCCCCCCCC(C)C,outcome,[7],inactive
same,outcome,[13],inactive
Clc1nc(Cl)c(Cl)c(Cl)c1Cl,outcome,[18],inactive
CC[C@H]1CC[C@H](NCc2cc3c(cc2OC)[C@H]2C[C@H]2C(=O)N3C)[C@H](c2ccccc2)N1,AC50,[16],17.3 µM (active)
same,outcome,[11],inactive
CC(C)(O)c1coc(S(=O)(=O)NC(=O)Nc2c3c(cc4c2CCC4)CCC3)c1,AC50,[13],20.6 µM (active)
COc1cccc(-c2ccc(/C=C\CN3CCCCCC3)cc2Cl)c1,AC50,[16],1.78 µM (active)
COC(=O)c1c(Cl)c(Cl)c(C(=O)OC)c(Cl)c1Cl,outcome,[16],inactive
same,outcome,[13],inactive
CCCCCCCCCCCCCCCO,outcome,[13],inactive
CCn1nc(Cc2ccccc2)cc1C1CCN(C[C@H]2C[C@H](N(C)[C@@H](C(=O)O)C(C)C)C[C@@H]2c2cccc(F)c2)CC1,AC50,[16],13 µM (active)
CCOCCOCCOCCO,AC50,[19],28.2 µM (active)
C=CC(=C)CCC=C(C)C,AC50,[19],6.56 µM (active)
Fc1ccccc1[C@@H](F)COC1CCC(Nc2ncnc3[nH]ncc23)CC1 (stereo partly drawn),outcome,[13],inactive
NC(=O)NO,outcome,[7],inactive
CC/C(=C\C(=N/O)C(N)=O)C(C)[N+](=O)[O-] (stereo not drawn),outcome,[3],inactive
O=C(NS(=O)(=O)/C=C/c1ccccc1)c1ccc(F)cc1Cl,outcome,[8],inactive
COC(=O)CC(=O)OC,AC50,[14],7.18 µM (active)
CCc1cc(SCc2sc(-c3ccc(C(F)(F)F)cc3)nc2CN2CCN(c3ccc(OC)cc3)CC2)ccc1OCC(=O)O,AC50,[17],2.7 µM (active)
same,AC50,[13],5.85 µM (active)
same,AC50,[14],19.8 µM (active)
same,outcome,[20],inactive
Oc1ccc2c(c1)-c1ccccc1C2,AC50,[17],23 µM (active)
same,outcome,[16],inactive
C=CCCCCCCCCC(=O)O,outcome,[14],inactive
CCCN(C1CCN(C(=O)C2CCNCC2)CC1)[C@@H]1CCc2ccc(OC)cc2C1,outcome,[16],inactive
CC[C@H]1OC(=O)[C@H](C)[C@@H](O[C@H]2C[C@@](C)(OC)[C@@H](O)[C@H](C)O2)[C@H](C)[C@@H](O[C@@H]2O[C@H](C)C[C@H](N(C)C)[C@H]2O)[C@](C)(O)C[C@@H](C)C(=O)[C@H](C)[C@@H](O)[C@]1(C)O,outcome,[18],inactive
CCOc1cccc(-n2cc(C(=O)N3CCN(c4cc(C(=O)O)c5ccccc5c4)CC3)nc2-c2ccc(C)cc2)c1,AC50,[17],6.63 µM (active)
CCCCCCc1ccc(O)cc1O,outcome,[19],inactive
CC(C)CC(C)(O)C#CC(C)(O)CC(C)C (stereo not drawn),outcome,[7],inactive
